Results from the supplement of paper PMC6555819.

What was measured:
Assay in all cases: PBM binding z-score (relative to random genomic background probes); higher = stronger binding; sequences stand for … in GC…GCGATTGACAGCGTAGAATGAAGG
[1] = system: RARb homodimer (NR concentration 270 nM)
Summary of the method: (§1)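 Custom Agilent 4×180K protein-binding microarrays carried double-stranded probes, each with a 34-nt variable region. These regions held direct-repeat seeds, single-nucleotide variants, half-site ablations and random human genomic background sequences. Ligand-free nuclear receptor dimers were incubated on the arrays for 1 h, antibodies against each partner (one per run) detected binding, and scanned fluorescence was regression-normalized. Binding z-scores take the random background probes as reference.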

[2] = system: RARg:RXRa (NR concentration 270 nM, RXRa partner concentration 90 nM)
Summary of the method: as §1

[3] = system: RARg homodimer (NR concentration 270 nM)
Summary of the method: as §1

[4] = system: RXRa DBDmut IVT, anti-RXR (DBD mutation: RXRa K156A/R161A, NR concentration 90 nM)
Summary of the method: as §1

[5] = system: RXRa homodimer (NR concentration 180 nM)
Summary of the method: as §1

[6] = system: THRa:RXRa (NR concentration 90 nM, RXRa partner concentration 90 nM)
Summary of the method: as §1

[7] = system: THRa homodimer (NR concentration 90 nM)
Summary of the method: as §1

[8] = system: VDR homodimer (NR concentration 270 nM)
Summary of the method: as §1

## CATACAGGGTCCGCTAGGCCAGAGTAGGGACGGC
[1]
  PBM binding z-score: -0.0807
[2]
  PBM binding z-score: -0.0159
[3]
  PBM binding z-score: 0.424
[4]
  PBM binding z-score: -0.419
[5]
  PBM binding z-score: -0.247
[6]
  PBM binding z-score: -0.0805
[7]
  PBM binding z-score: -0.241
[8]
  PBM binding z-score: -0.213

## ACTATCAGGCCAAGGGTCACTCAAGATTAGTCCG
[1]
  PBM binding z-score: 3.89
[2]
  PBM binding z-score: 4.3
[3]
  PBM binding z-score: 3.73
[4]
  PBM binding z-score: 1.23
[5]
  PBM binding z-score: 4.05
[6]
  PBM binding z-score: 3.35
[7]
  PBM binding z-score: 0.937
[8]
  PBM binding z-score: 1.45

## CGTCGGAGGACAACAGGAGGTCAGAGCTGCCAGA
[1]
  PBM binding z-score: 3.63
[2]
  PBM binding z-score: 3.83
[3]
  PBM binding z-score: 3.69
[4]
  PBM binding z-score: 0.531
[5]
  PBM binding z-score: 2.26
[6]
  PBM binding z-score: 2.98
[7]
  PBM binding z-score: 1.12
[8]
  PBM binding z-score: 1.79

## AGTCAAATTTCACTAGGTAACGTAAGATTCAGCT
[1]
  PBM binding z-score: 0.0165
[2]
  PBM binding z-score: -0.19
[3]
  PBM binding z-score: 0.218
[4]
  PBM binding z-score: 0.395
[5]
  PBM binding z-score: -0.206
[6]
  PBM binding z-score: 0.638
[7]
  PBM binding z-score: 0.471
[8]
  PBM binding z-score: 0.31

## ATATGTAGGTTATCGGGTCATTCATTTTGCGCAT
[1]
  PBM binding z-score: 3.18
[2]
  PBM binding z-score: 3.28
[3]
  PBM binding z-score: 2.49
[4]
  PBM binding z-score: 1.65
[5]
  PBM binding z-score: 3.49
[6]
  PBM binding z-score: 3.53
[7]
  PBM binding z-score: 2.79
[8]
  PBM binding z-score: 3

## AGTCAAAGTTCACTAGGCAACGTAAGATTCAGCT
[1]
  PBM binding z-score: 3.63
[2]
  PBM binding z-score: 4.84
[3]
  PBM binding z-score: 5.8
[4]
  PBM binding z-score: 4.16
[5]
  PBM binding z-score: 3.89
[6]
  PBM binding z-score: 1.4
[7]
  PBM binding z-score: -0.365
[8]
  PBM binding z-score: 3.61

## CAGCCTAGGTGAGGGCCAGTATAGGAGGAACGTT
[1]
  PBM binding z-score: 0.105
[2]
  PBM binding z-score: -0.107
[3]
  PBM binding z-score: 0.177
[4]
  PBM binding z-score: -0.941
[5]
  PBM binding z-score: -0.128
[6]
  PBM binding z-score: 0.00456
[7]
  PBM binding z-score: -0.223
[8]
  PBM binding z-score: -0.734

## CTATGTAGGTTAAGGGGGTTATTCAGTTTGAAAG
[1]
  PBM binding z-score: 2.15
[2]
  PBM binding z-score: 2.55
[3]
  PBM binding z-score: 1.56
[4]
  PBM binding z-score: 1.43
[5]
  PBM binding z-score: 2.57
[6]
  PBM binding z-score: 2.53
[7]
  PBM binding z-score: 1.4
[8]
  PBM binding z-score: 3.24

## TCGAGTAGGTTACGGGGGCTTTCAGGGATGAAGA
[1]
  PBM binding z-score: 1.29
[2]
  PBM binding z-score: 1.96
[3]
  PBM binding z-score: 1.19
[4]
  PBM binding z-score: 1.17
[5]
  PBM binding z-score: 1.69
[6]
  PBM binding z-score: 2.43
[7]
  PBM binding z-score: 0.921
[8]
  PBM binding z-score: 0.544

## CTGTGTAGGTTAAGGGGGTCATTCAGTTTGAAAG
[1]
  PBM binding z-score: 4.19
[2]
  PBM binding z-score: 5.13
[3]
  PBM binding z-score: 4.04
[4]
  PBM binding z-score: 2.68
[5]
  PBM binding z-score: 5.91
[6]
  PBM binding z-score: 3.89
[7]
  PBM binding z-score: 2.98
[8]
  PBM binding z-score: 5.36

## ATCGAAAGGTCGTGAGGTGTGTATACAGAAAGGC
[1]
  PBM binding z-score: 2.68
[2]
  PBM binding z-score: 4.5
[3]
  PBM binding z-score: 4.17
[4]
  PBM binding z-score: 1.67
[5]
  PBM binding z-score: 4.81
[6]
  PBM binding z-score: 2.44
[7]
  PBM binding z-score: -0.109
[8]
  PBM binding z-score: 1.16

## ATATGTAGGTTAGGTTCATTCAGAAAGTAGGGAA
[1]
  PBM binding z-score: 1.29
[2]
  PBM binding z-score: 1.47
[3]
  PBM binding z-score: 1.35
[4]
  PBM binding z-score: 3.43
[5]
  PBM binding z-score: 2.17
[6]
  PBM binding z-score: 1.8
[7]
  PBM binding z-score: 0.787
[8]
  PBM binding z-score: 5.47

## CGAACTAGGTCAAAGGACACTGAAAGGCGACGTA
[1]
  PBM binding z-score: 3.06
[2]
  PBM binding z-score: 4.19
[3]
  PBM binding z-score: 4.7
[4]
  PBM binding z-score: 1.6
[5]
  PBM binding z-score: 3.12
[6]
  PBM binding z-score: 2.69
[7]
  PBM binding z-score: 0.861
[8]
  PBM binding z-score: 0.852

## CTATGTAGGTTAAGGGGATCATTCAGTTTGAAAG
[1]
  PBM binding z-score: 0.917
[2]
  PBM binding z-score: 0.82
[3]
  PBM binding z-score: 0.66
[4]
  PBM binding z-score: 0.605
[5]
  PBM binding z-score: 1.12
[6]
  PBM binding z-score: 0.96
[7]
  PBM binding z-score: 0.136
[8]
  PBM binding z-score: 0.834

## CTATGTAGGTAAAGGGGGTCATTCAGTTTGAAAG
[1]
  PBM binding z-score: 3.55
[2]
  PBM binding z-score: 4.43
[3]
  PBM binding z-score: 2.93
[4]
  PBM binding z-score: 2.5
[5]
  PBM binding z-score: 5.6
[6]
  PBM binding z-score: 3.66
[7]
  PBM binding z-score: 1.73
[8]
  PBM binding z-score: 6.01

## CGAAGTAGGTCACCAGGACAGTGAAGAGGTTGGA
[1]
  PBM binding z-score: 3.32
[2]
  PBM binding z-score: 4.39
[3]
  PBM binding z-score: 5.16
[4]
  PBM binding z-score: 1.03
[5]
  PBM binding z-score: 3.57
[6]
  PBM binding z-score: 2.85
[7]
  PBM binding z-score: 1.2
[8]
  PBM binding z-score: 0.581

## CCTTACGGGCCACGAGGTTATAGCACGACGAGCG
[1]
  PBM binding z-score: 1.17
[2]
  PBM binding z-score: 1.33
[3]
  PBM binding z-score: 1.07
[4]
  PBM binding z-score: -0.516
[5]
  PBM binding z-score: 1.28
[6]
  PBM binding z-score: 1.25
[7]
  PBM binding z-score: 0.458
[8]
  PBM binding z-score: 0.543

## CTCGAAAGGTCGTGGTCAGGTGAGTATACCAAAC
[1]
  PBM binding z-score: 3.25
[2]
  PBM binding z-score: 5.58
[3]
  PBM binding z-score: 4.34
[4]
  PBM binding z-score: 1.88
[5]
  PBM binding z-score: 5.4
[6]
  PBM binding z-score: 4.01
[7]
  PBM binding z-score: 0.825
[8]
  PBM binding z-score: 1.13

## TCGAGGAGGTTACGGGGGCATTCAGGGATGAAGA
[1]
  PBM binding z-score: 2.61
[2]
  PBM binding z-score: 4.51
[3]
  PBM binding z-score: 3.37
[4]
  PBM binding z-score: 2.51
[5]
  PBM binding z-score: 4.12
[6]
  PBM binding z-score: 4.31
[7]
  PBM binding z-score: 1.88
[8]
  PBM binding z-score: 3.86

## CGTCCGAGGTCAAAGGTCAGTGAAGAGATGACGG
[1]
  PBM binding z-score: 5.1
[2]
  PBM binding z-score: 8.9
[3]
  PBM binding z-score: 8.05
[4]
  PBM binding z-score: 4.57
[5]
  PBM binding z-score: 10.3
[6]
  PBM binding z-score: 4.89
[7]
  PBM binding z-score: 2.7
[8]
  PBM binding z-score: 4.73

## CCGAGTAGGGTACGAGGGGGCATTCAGTGCGAAT
[1]
  PBM binding z-score: 1.62
[2]
  PBM binding z-score: 1.87
[3]
  PBM binding z-score: 1.59
[4]
  PBM binding z-score: 1.73
[5]
  PBM binding z-score: 1.03
[6]
  PBM binding z-score: 2.64
[7]
  PBM binding z-score: 0.475
[8]
  PBM binding z-score: 4.03

## TCTCGGAGGACACGAAAGGTCTGAGCTCGACATC
[1]
  PBM binding z-score: 1.21
[2]
  PBM binding z-score: 0.667
[3]
  PBM binding z-score: 1.47
[4]
  PBM binding z-score: 0.831
[5]
  PBM binding z-score: 0.137
[6]
  PBM binding z-score: 1.53
[7]
  PBM binding z-score: 0.392
[8]
  PBM binding z-score: -0.266

## TCTGCTAGGTCAGTTGGGCAGCTAACGAGCTGCC
[1]
  PBM binding z-score: 1.91
[2]
  PBM binding z-score: 2.37
[3]
  PBM binding z-score: 3.42
[4]
  PBM binding z-score: 0.193
[5]
  PBM binding z-score: 0.493
[6]
  PBM binding z-score: 1.12
[7]
  PBM binding z-score: -0.349
[8]
  PBM binding z-score: -0.821

## CCGACTGGGGCAAAGGTTACGATACTCAGTACGA
[1]
  PBM binding z-score: 2.03
[2]
  PBM binding z-score: 3.68
[3]
  PBM binding z-score: 1.78
[4]
  PBM binding z-score: 0.541
[5]
  PBM binding z-score: 3.62
[6]
  PBM binding z-score: 1.81
[7]
  PBM binding z-score: -0.139
[8]
  PBM binding z-score: -0.301

## CTATGTAGGTTAAGGGGGCCATTCAGTTTGAAAG
[1]
  PBM binding z-score: 1.71
[2]
  PBM binding z-score: 2.17
[3]
  PBM binding z-score: 1.78
[4]
  PBM binding z-score: 1.21
[5]
  PBM binding z-score: 1.73
[6]
  PBM binding z-score: 2.02
[7]
  PBM binding z-score: 0.914
[8]
  PBM binding z-score: 1.98

## GCTGCTCGGTCAACTGATGGTCAGCTAAAGCTCG
[1]
  PBM binding z-score: 2.15
[2]
  PBM binding z-score: 2.42
[3]
  PBM binding z-score: 3.21
[4]
  PBM binding z-score: -0.121
[5]
  PBM binding z-score: -0.0356
[6]
  PBM binding z-score: 0.0227
[7]
  PBM binding z-score: -0.551
[8]
  PBM binding z-score: -0.439

## ACTTGGAGGACAAAGGTCAGAGCTACGCCAGTGA
[1]
  PBM binding z-score: 4.32
[2]
  PBM binding z-score: 6.26
[3]
  PBM binding z-score: 5.66
[4]
  PBM binding z-score: 1.71
[5]
  PBM binding z-score: 5.24
[6]
  PBM binding z-score: 3.55
[7]
  PBM binding z-score: 0.496
[8]
  PBM binding z-score: 1.62

## ATATGTAGGTTATGGTCATTCAGAAAGTAGGGAA
[1]
  PBM binding z-score: 1.22
[2]
  PBM binding z-score: 1.16
[3]
  PBM binding z-score: 1.22
[4]
  PBM binding z-score: 0.958
[5]
  PBM binding z-score: 1.32
[6]
  PBM binding z-score: 1.05
[7]
  PBM binding z-score: 0.5
[8]
  PBM binding z-score: 0.656
